In PubChem BioAssay (EPA / NIEHS):
Several values for one entry are separate records, joined by “and”; a condition that tells them apart may be missing. Equal entries are not always repeated. The source holds several records for some structures; these can differ, active in one and inactive in another. Activity calls are given as the source filed them. Rule for the calls: active = hit-call score of the fitted dose curve at least 0.9, where 1 is the maximum; inactive = score below 0.9.

Tests used:
[1] = read-out: Interleukin-6 (IL6), IL6 (gene 3569); assay: BSK_CASM3C_IL6: BioMAP Diversity Plus: CASM3C Assay for Interleukin-6 (IL6) Biomarker Activity for (AID 2283040); conditions: primary human coronary artery smooth muscle cells; actives raise or lower the signal
[2] = read-out: Tissue plasminogen activator (tPA), PLAT (gene 5327); assay: BSK_BE3C_tPA: BioMAP Diversity Plus: BE3C Assay for Tissue plasminogen activator (tPA) Biomarker Activity (AID 2283041); conditions: primary human bronchial epithelial cells; actives raise or lower the signal
Outline: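 Bidirectional curve fitting relative to DMSO defined activity, with tPA detected by ELISA in chemically treated human bronchial epithelial primary cells at 24 hours.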

[3] = read-out: Interleukin-8 (IL8), CXCL8 (gene 3576); assay: BSK_CASM3C_IL8: BioMAP Diversity Plus: CASM3C Assay for Interleukin-8 (IL8) Biomarker Activity (AID 2283042); conditions: primary human coronary artery smooth muscle cells; actives raise or lower the signal;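 note: IL-8 protein level quantified by ELISA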
[4] = read-out: Human Leukocyte Antigen - DR isotype (HLADR), HLA-DRA (gene 3122); assay: BSK_CASM3C_HLADR: BioMAP Diversity Plus: CASM3C Assay for Human Leukocyte Antigen - DR isotype (HLADR) Biomarker Activity (AID 2283043); conditions: primary human coronary artery smooth muscle cells; actives raise or lower the signal;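 note: cell-surface HLA-DR protein level quantified by ELISA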
[5] = read-out: Macrophage colony-stimulating factor (MCSF), CSF1 (gene 1435); assay: BSK_CASM3C_MCSF: BioMAP Diversity Plus: CASM3C Assay for Macrophage colony-stimulating factor (MCSF) Biomarker Activity (AID 2283044); conditions: primary human coronary artery smooth muscle cells; actives raise or lower the signal;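 note: M-CSF protein amount quantified by ELISA after 24 h exposure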
[6] = read-out: Low-density lipoprotein receptor (LDLR), LDLR (gene 3949); assay: BSK_CASM3C_LDLR: BioMAP Diversity Plus: CASM3C Assay for Low-density lipoprotein receptor (LDLR) Biomarker Activity (AID 2283045); conditions: primary human coronary artery smooth muscle cells; actives raise or lower the signal;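 note: LDLR protein level on the cell surface quantified by ELISA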
[7] = read-out: Monocyte Chemoattractant Protein-1 (MCP1), CCL2 (gene 6347); assay: BSK_CASM3C_MCP1: BioMAP Diversity Plus: CASM3C Assay for Monocyte Chemoattractant Protein-1 (MCP1) Biomarker Activity (AID 2283046); conditions: primary human coronary artery smooth muscle cells; actives raise or lower the signal;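 note: MCP-1 level quantified by ELISA 24 h after dosing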
[8] = BSK_CASM3C_Proliferation: Cell Proliferation Assessment in the BioMAP Diversity Plus: CASM3C Assay (AID 2283047); conditions: primary human coronary artery smooth muscle cells;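 note: sulforhodamine B total protein stain as relative cell number at 560 nm; sub-confluent cells exposed 48 h before staining; fitted both ways against DMSO so gain or loss of cell number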
[9] = read-out: Monokine induced gamma interferon (MIG), CXCL9 (gene 4283); assay: BSK_CASM3C_MIG: BioMAP Diversity Plus: CASM3C Assay for Monokine induced gamma interferon (MIG) Biomarker Activity (AID 2283048); conditions: primary human coronary artery smooth muscle cells; actives raise or lower the signal;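 note: MIG protein level measured by ELISA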
[10] = read-out: serum amyloid A (SAA), SAA1 (gene 6288); assay: BSK_CASM3C_SAA: BioMAP Diversity Plus: CASM3C Assay for serum amyloid A (SAA) Biomarker Activity (AID 2283049); conditions: primary human coronary artery smooth muscle cells; actives raise or lower the signal;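 note: SAA protein level quantified by ELISA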

Measured: AC50

CCCCN1C(=O)[C@@H]([C@H](O)C2CCCCC2)NC(=O)C12CCN(Cc1ccc(Oc3ccc(C(=O)O)cc3)cc1)CC2
active: [6] 9.69 µM | [8] 18.3 µM
inactive: all other assays above

CCc1ccc(O)c(C(C)(C)C)c1
active: [8] 20 µM
inactive: all other assays above

CC1(C)C(=O)N(Cl)C(=O)N1Cl
inactive: all assays above

CCCCCCCCCCCCCCCCOS(=O)(=O)O
active: [2] 14.9 µM
inactive: all other assays above

OC(Cn1cncn1)(Cn1cncn1)c1ccc(F)cc1F
inactive: all assays above

OCC(CO)(CO)CO
inactive: all assays above

CCCCCCOC(=O)CC(CC(=O)OCCCCCC)(OC(=O)CCC)C(=O)OCCCCCC
inactive: all assays above

CC[C@H](C)C(=O)O[C@H]1C[C@H](O)C=C2C=C[C@H](C)[C@H](CC[C@@H](O)C[C@@H](O)CC(=O)O)[C@H]21
inactive: all assays above

CCCCCCCC/C=C\CCCCCCCC(=O)OC[C@@H](O)[C@H]1OC[C@H](O)[C@H]1O
inactive: all assays above

COc1cc2c(c(OC)c1OC)-c1ccc(OC)c(=O)cc1[C@@H](NC(C)=O)CC2
active: [1] 0.148 µM | [4] 0.43 µM | [8] 0.148 µM
inactive: all other assays above

C[C@@H](Oc1ccc(CNC(=O)c2cccnc2Oc2ccc3c(c2)OCO3)c(F)c1)C(=O)O
inactive: all assays above

OCCC(F)(F)C(F)(F)C(F)(F)C(F)(F)F
inactive: all assays above

O=C(O)c1cccc(C(=O)O)c1
inactive: all assays above

NNC(=O)c1ccncc1
inactive: all assays above

COS(C)(=O)=O
inactive: all assays above

FC(F)C(F)(F)COCC1CO1 (centres undefined)
inactive: all assays above

Cn1cc[nH]c1=S
inactive: all assays above

FC(F)(F)C(F)(F)C(F)(F)C(F)(F)C(F)(F)C(F)(F)I
inactive: all assays above

C[Si](C)(C)C(F)(F)C(F)(F)C(F)(F)F
inactive: all assays above

O=S(=O)(O)CCC(F)(F)C(F)(F)C(F)(F)C(F)(F)C(F)(F)C(F)(F)F
inactive: all assays above

NC(N)=O
not listed: [5]
inactive: all other assays above

Nc1ccn([C@@H]2O[C@H](CO)[C@@H](O)[C@@H]2O)c(=O)n1
active: [8] 0.148 µM
inactive: all other assays above

FC(F)(F)COC(OCC(F)(F)F)OCC(F)(F)F
inactive: all assays above

OC(O)(C(F)C(O)(O)C(F)(F)F)C(F)(F)F
inactive: [1] | [3] | [4] | [5] | [6] | [7] | [8] | [10]
active: [2] 24.6 µM and 20.5 µM | [9] 33.3 µM and 28.2 µM | [10] 49.1 µM

CCCCCOC(C)=O
inactive: all assays above

CC(C)c1nnc2ccc(-c3ocnc3-c3cc(F)ccc3F)cn12
active: [1] 0.552 µM | [3] 0.628 µM | [4] 0.561 µM | [6] 0.551 µM
inactive: all other assays above

Cc1ccc(S(=O)(=O)NC(=O)NN2CCCCCC2)cc1
inactive: all assays above

S=P(N1CC1)(N1CC1)N1CC1
active: [8] 20.9 µM
inactive: all other assays above

COCc1nnc(-c2ccc[n+]([O-])c2)n1-c1c(Cl)c(Cl)cc2[nH]c(=O)c(=O)[nH]c12
inactive: all assays above

OCCNCCO
inactive: all assays above

CCCCCCCCCCCCCCO
active: [5] 31.3 µM | [6] 32.3 µM | [7] 32.4 µM | [8] 38 µM | [9] 29.5 µM | [10] 31 µM
inactive: [1] | [2] | [3] | [4]

CCCCCCCCCC
inactive: all assays above

O=c1[nH]cnc2c1ncn2[C@H]1CC[C@@H](CO)O1
not listed: [5]
inactive: all other assays above

O=C(Cl)C(F)(F)C(F)(F)C(F)(F)C(=O)Cl
inactive: all assays above

OCc1c[nH]c2ccccc12
inactive: all assays above

CCn1nc(C)c2c1C(=O)NCC(c1ccc(O)cc1)=N2
active: [5] 2.51 µM | [8] 10 µM
inactive: all other assays above

Cc1cccc(O)c1C
inactive: all assays above

c1ccc2ncccc2c1
inactive: all assays above

c1ccc2c(c1)-c1cccc3c1c-2cc1ccccc13
inactive: all assays above

CC(C)CC(C)O (centres undefined)
inactive: all assays above

O=C(O)[C@H](O)[C@@H](O)C(=O)O
inactive: all assays above
